{"source": "ChEMBL document CHEMBL3988442", "about": "“University of Dundee, Small-Polar-MMV Screening Library” (2021)", "note": "In all, about 48,000 compounds went through this assay and about 13,000 (27%) showed an effect of 50% or more. The list shows a part of the results.", "data": [{"test_system": "Wolbachia pipientis", "experiment": "Anti-Wolbachia Cell-Based Screen", "format": "functional", "parameters": "scale not given: in the data most compounds retested in dose-response had high values", "details": "5 µM", "units": {"Percent Effect": "%"}, "values": [{"smiles": "O=C1CCNc2ccc(F)cc2CN1Cc1ccco1", "Percent Effect": 96.92}, {"smiles": "Cc1cccc(C(C(=O)NCCc2nc(C)cc(=O)[nH]2)N(C)C)c1", "note": "(configuration not stated)", "Percent Effect": 7.079}, {"smiles": "CCc1c(C)nn(CCNC(=O)c2cc(C3CC3)n[nH]2)c1C", "Percent Effect": 1.187}, {"smiles": "CC1CCCCN1C(=O)Cn1cnc(C#N)n1", "note": "(configuration not stated)", "Percent Effect": -6.637}, {"smiles": "CO[C@H]1CN(S(=O)(=O)c2ccc(F)cc2)C[C@@]12CCCO2", "Percent Effect": 187.7}, {"smiles": "Cc1csc2c(C3CCCN(C(=O)Cn4cncn4)C3)nc(C)n12", "note": "(configuration not stated)", "Percent Effect": 83.22}, {"smiles": "Cc1nc(-c2ccsc2)ccc1C(=O)N1CCn2c(C)nnc2C1", "Percent Effect": -2.134}, {"smiles": "CC(C)CN1CCS(=O)(=O)[C@@H]2CCN(S(=O)(=O)N(C)C)CC[C@@H]21.O=C(O)C(F)(F)F", "Percent Effect": -16.7}, {"smiles": "CCCC(O)CN1CCC(=O)N(CC)Cc2cc3c(cc21)OCO3", "note": "(configuration not stated)", "Percent Effect": 85.4}, {"smiles": "CCCc1nnc(N(C)CC2CCCN(CC)C2)o1", "note": "(configuration not stated)", "Percent Effect": -14.65}, {"smiles": "CC(=O)N1CCOC[C@H](Oc2ccc(C(F)(F)F)cc2)C1", "Percent Effect": -13.29}, {"smiles": "Cc1cccc2c1nc(COCC(=O)O)n2-c1ccc(N)nc1", "Percent Effect": -5.94}, {"smiles": "CCn1c(N)nc2cc(C(=O)N3CCN(CC(F)(F)F)CC3)cnc21", "Percent Effect": -2.793}, {"smiles": "O=C(c1cccc(CNS(=O)(=O)c2ccccc2F)c1)N1CCCC1", "Percent Effect": 1.767}, {"smiles": "COc1cccc(CCC2CCCN(C(=O)C3=NN(C)C(=O)CC3)C2)c1", "note": "(configuration not stated)", "Percent Effect": 3.443}, {"smiles": "CN(C)S(=O)(=O)N(C)C(c1cccnc1)c1ccc(F)c(F)c1", "note": "(configuration not stated)", "Percent Effect": 6.924}, {"smiles": "Cc1cc(C)nc(C2CCCN2C(=O)c2cnccn2)n1", "note": "(configuration not stated)", "Percent Effect": 104.9}, {"smiles": "CCc1ncc2c(n1)CN(C(=O)c1c(C)[nH]c3c1C(=O)CCC3)C2", "Percent Effect": 17.5}, {"smiles": "Cc1ccc(NS(=O)(=O)c2cnn(Cc3ccccc3)c2)c(C(=O)O)c1", "Percent Effect": 100.3}, {"smiles": "CCCc1nn(C2CCN(C(C)C)C2=O)c(=O)o1", "note": "(configuration not stated)", "Percent Effect": -9.274}, {"smiles": "CC(=O)Nc1ncc(S(=O)(=O)N2CCC(C)CC2)s1", "Percent Effect": -4.256}, {"smiles": "CCC(CC)C(=O)N1CCN(Cc2cc(-c3ccncc3)nn2C)CC1", "Percent Effect": 102.3}, {"smiles": "Cc1ccc(C)c(SCC(=O)Nc2cccc(C(=O)N(C)C)n2)c1", "Percent Effect": -1.523}, {"smiles": "COc1ccccc1[C@@H]1CN(CC2CCC2)C[C@H]1C(=O)O", "Percent Effect": -30.09}, {"smiles": "CCn1cc(CN2CCCN(C(=O)CCSC)CC2)cn1", "Percent Effect": 96.36}, {"smiles": "Cc1ccc(CC(=O)NCC(O)c2cc(Cl)cc(Cl)c2)cn1", "note": "(configuration not stated)", "Percent Effect": 3.357}, {"smiles": "Cc1occc(=O)c1OCc1noc(C(=O)NCC2CC2)n1", "Percent Effect": 118}, {"smiles": "CCc1ncnc2c1CCN(c1ncc(F)cn1)CC2", "Percent Effect": -14.13}, {"smiles": "COC(=O)c1cccc(CNC(=O)CCC(F)(F)F)c1", "Percent Effect": -15.88}, {"smiles": "Cc1cc(NC(=O)CN2CCOC(Cn3nc(C)cc3C)C2)n(C)n1", "note": "(configuration not stated)", "Percent Effect": -0.6717}, {"smiles": "CC(C)(C)n1nc(C(=O)NCC2(C(N)=O)CCOCC2)cc1C1CC1", "Percent Effect": 8.942}, {"smiles": "CCCC(=O)N(C)c1cccc2ncccc12", "Percent Effect": -4.906}, {"smiles": "Cc1ccccc1-n1cnnc1SCCOCC1CCCO1", "note": "(configuration not stated)", "Percent Effect": -11.81}, {"smiles": "COCC(=O)N1CCC(c2nccnc2Oc2cccnc2C)CC1", "Percent Effect": 0.288}, {"smiles": "COc1ccc(C(C)N2CCC(OC)CC2)cc1Cl", "note": "(configuration not stated)", "Percent Effect": 17.11}, {"smiles": "O=C(Cc1ccccc1C(F)(F)F)N1CCC2(CC1)OCCCC2O", "note": "(configuration not stated)", "Percent Effect": 121.4}, {"smiles": "CC1(Cc2ccccn2)NCCc2[nH]cnc21", "note": "(configuration not stated)", "Percent Effect": 15.49}, {"smiles": "CNc1cccc(C2CCN(C(C)=O)CC2)n1", "Percent Effect": 105.5}, {"smiles": "Cc1ccc(S(N)(=O)=O)cc1C(=O)NC1CCN(C2CC2)CC1", "Percent Effect": 102.7}, {"smiles": "CC(C)c1nsc(NC2CC(=O)N(C(C)(C)C)C2)n1", "note": "(configuration not stated)", "Percent Effect": 1.592}, {"smiles": "CO[C@@H]1CCC[C@@H](NC(=O)C(C)(C)c2cccc(F)c2)[C@H]1O", "Percent Effect": 116.6}, {"smiles": "CCNC(=O)NC(=O)CNC(C)(C)c1ccc2c(c1)OCO2", "Percent Effect": 117.5}, {"smiles": "O=C(NCC1OCCc2cn(CC3CCOCC3)nc21)c1ccncc1.O=C(O)C(F)(F)F", "note": "(configuration not stated)", "Percent Effect": -2.103}, {"smiles": "O=C1CCCN1Cc1nnc2n1CCCN(C(=O)c1ccc[nH]1)C2", "Percent Effect": 114.8}, {"smiles": "CC1=Nc2c(c(=O)[nH]n2C(C)C)C(c2cccs2)S1", "note": "(configuration not stated)", "Percent Effect": -8.42}, {"smiles": "Cc1nnsc1C(=O)N1CCCC(c2nccn2Cc2cscn2)C1", "note": "(configuration not stated)", "Percent Effect": 19.06}, {"smiles": "COC(=O)N1CCC(NC2CCSCC2)C1", "note": "(configuration not stated)", "Percent Effect": -0.02013}, {"smiles": "CNC(=O)CN1CCC(NC(=O)Cc2ccccc2OC(C)C)CC1", "Percent Effect": -20.84}, {"smiles": "O=C(CC1CC1)N(Cc1cccnc1)CC1CCN(C2CCCC2)CC1", "Percent Effect": -16.06}, {"smiles": "Cc1cc(Br)cnc1N(C)CC1CCOC1", "note": "(configuration not stated)", "Percent Effect": 110.5}, {"smiles": "Cc1noc(-c2ccc(N3CCCC(C(=O)N4CCSCC4)C3)nc2)n1", "note": "(configuration not stated)", "Percent Effect": -16.11}, {"smiles": "COc1cccc(CC2(C(=O)O)CCN(c3nccs3)CC2)c1", "Percent Effect": 5.275}]}]}
